KKLEB tox – reduces viability of KKLEB cystic fibrosis airway cells | KKLEB CF airway cells viability, ATPlite luminescence, overnight; active compounds read low; cells stimulated with P. aeruginosa culture filtrate | activity change (cytotoxicity), % at 5 µM | AID 602141 | 360,000 compounds, 0.36% hits;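 active = corrected activity change at or below -50% at 5 µM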
HIF-2a inh – HIF-2a inhibition. 360,000 compounds, 0.72% hits. inhibition, % at 18.8 µM. 786-0 RCC cells HIF-2a reporter, luciferase luminescence, overnight;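 active = inhibition of the luminescence signal of 40% or more relative to plate controls, in a single-dose primary screen at 18.75 µM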
CF NFkB block – cystic fibrosis NF-kB activation inhibition | inhibition, % at 5 µM | 360,000 compounds, 0.86% hits | KKLEB NF-kB-GFP reporter, PAF-induced, GFP fluorescence overnight | AID 588850;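 active = at least 50% inhibition at 5 µM, scaled per plate between neutral and stimulator controls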;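 also: PAF is a Pseudomonas aeruginosa culture filtrate used as stimulus; plate controls were PAF-stimulated DMSO wells for no effect and unstimulated DMSO wells for full effect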
Peg3 promoter – inhibitors of Peg3 promoter. HeLa PEG-Prom luciferase reporter, luminescence, overnight. inhibition, % at 20 µM. 360,000 compounds, 1.7% hits;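 active = inhibition of at least 50% at 20 µM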
Mdm2 MdmX PPI – inhibitors of human Mdm2/MdmX interaction; AID 485346; 330,000 compounds, 3% hits; inhibition, % at 8 µM; SaOS-2 split-luciferase Mdm2/MdmX complementation, luminescence;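 active = inhibition of at least 50% at 8 µM in the primary screen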
ABHD5-PLIN5 inh – blocks binding of human ABHD5 to perilipin-5. Q00G26+Q8WTS1. Split G. princeps luciferase complementation, luminescence, 4 h. inhibition, % at 4 µM. 360,000 compounds, 0.78% hits. AID 602281;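 active = inhibition above the mean inhibition across every tested compound plus 3 SD, cut at about 22% in these data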;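 also: 0% = DMSO only wells and the 100% control is not disclosed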
Target sequence (Q00G26 whole entry, looked up): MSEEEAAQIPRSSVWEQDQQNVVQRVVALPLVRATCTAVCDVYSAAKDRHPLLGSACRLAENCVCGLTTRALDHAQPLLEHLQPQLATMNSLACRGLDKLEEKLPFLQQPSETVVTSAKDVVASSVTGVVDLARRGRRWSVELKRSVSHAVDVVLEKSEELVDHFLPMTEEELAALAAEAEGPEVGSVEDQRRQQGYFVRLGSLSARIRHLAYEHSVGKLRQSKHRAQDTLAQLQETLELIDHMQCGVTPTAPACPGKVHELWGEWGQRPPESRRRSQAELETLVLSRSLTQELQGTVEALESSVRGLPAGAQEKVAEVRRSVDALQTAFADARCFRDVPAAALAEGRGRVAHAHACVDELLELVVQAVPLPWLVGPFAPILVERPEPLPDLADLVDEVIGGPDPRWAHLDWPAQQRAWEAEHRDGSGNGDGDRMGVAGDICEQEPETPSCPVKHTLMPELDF
Target sequence (Q8WTS1 whole entry, looked up): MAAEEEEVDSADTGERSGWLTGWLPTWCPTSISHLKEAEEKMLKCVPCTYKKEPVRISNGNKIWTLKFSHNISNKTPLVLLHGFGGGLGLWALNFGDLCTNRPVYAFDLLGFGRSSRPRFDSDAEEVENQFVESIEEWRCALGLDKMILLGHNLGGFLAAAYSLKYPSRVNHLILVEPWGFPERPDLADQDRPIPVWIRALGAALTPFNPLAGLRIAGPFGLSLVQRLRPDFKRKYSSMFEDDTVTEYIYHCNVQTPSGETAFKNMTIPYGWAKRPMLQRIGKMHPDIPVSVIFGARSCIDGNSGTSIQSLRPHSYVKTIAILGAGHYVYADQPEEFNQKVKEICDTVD
Mdm2-MdmX conf – confirmation of human Mdm2/MdmX interaction inhibitors | shares compounds with Mdm2 MdmX PPI | Mdm2-MdmX binding, luminescent assay | inhibition, % at 8 µM | 10,000 compounds, 55% hits | AID 489028; in the data active = inhibition above about 40%
FLuc counter – full-length luciferase inhibition in Mdm2/MdmX counter-screen | shares compounds with Mdm2 MdmX PPI | SaOS-2 full-length luciferase counterscreen, luminescence | inhibition, % at 8 µM | 6,200 compounds, 77% hits | AID 504607;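 active = mean inhibition at 8 µM reaching about 37%, which flags the compound as non-specific, limit read from the data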;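 also: p53-null SaOS-2 cells with luciferase driven by a doxycycline-inducible promoter; compound on cells about two nights before reading with doxycycline added after day one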
* = called active by the depositor. Rows were chosen to be rich in hits. Some 4.6% of all compounds tested hit in one or more screens of this group.

What do the screens show for `Cc1sc(NC(=O)c2ccco2)c(C(c2ccc(F)cc2)N2CCN(C)CC2)c1C` (configuration not stated)?
KKLEB tox: -6; HIF-2a inh: -7; CF NFkB block: 15; Peg3 promoter: 0; Mdm2 MdmX PPI: 54*; ABHD5-PLIN5 inh: 7; Mdm2-MdmX conf: 36; FLuc counter: 74*

Results for O=c1c2cc(Cl)ccc2nc(-c2ccccc2)n1O ?
KKLEB tox: -4; HIF-2a inh: 6; CF NFkB block: 0; Peg3 promoter: 10; Mdm2 MdmX PPI: 24; ABHD5-PLIN5 inh: 4

How did CCCCCCN(C(=O)CCl)c1ccccc1 do in these assays?
KKLEB tox: -68*; HIF-2a inh: 18; CF NFkB block: 85*; Peg3 promoter: 27; Mdm2 MdmX PPI: 98*; ABHD5-PLIN5 inh: 12; Mdm2-MdmX conf: 92*; FLuc counter: 22

How did O=C(Nc1nc(-c2ccco2)c(-c2ccco2)s1)c1ccc(F)cc1F do in these assays?
KKLEB tox: 16; HIF-2a inh: -5; CF NFkB block: -17; Peg3 promoter: -194; Mdm2 MdmX PPI: 12; ABHD5-PLIN5 inh: 18

What do the screens show for `CCOc1ccc(C(C)=O)cc1COc1cccnc1[N+](=O)[O-]`?
KKLEB tox: -24; HIF-2a inh: 22; CF NFkB block: 19; Peg3 promoter: 19; Mdm2 MdmX PPI: 58*; ABHD5-PLIN5 inh: -2; Mdm2-MdmX conf: 57*; FLuc counter: 45*

What do the screens show for `COc1cc(C2c3c(n[nH]c3C)C(=O)N2c2ccc(C)cc2)ccc1O` (configuration not stated)?
KKLEB tox: 7; HIF-2a inh: -27; CF NFkB block: 2; Peg3 promoter: -23; Mdm2 MdmX PPI: 69*; ABHD5-PLIN5 inh: 1; Mdm2-MdmX conf: 72*; FLuc counter: 51*

Results for C/C=C/c1ccc(OCC(=O)N2CCc3cc(OC)c(OC)cc3C2)c(OC)c1 ?
KKLEB tox: -9; HIF-2a inh: 12; CF NFkB block: 7; Peg3 promoter: -8; Mdm2 MdmX PPI: -11; ABHD5-PLIN5 inh: -5

Results for COc1ccc(-n2nc(C(=O)NCc3ccco3)c3c4ccccc4n(C)c3c2=O)cc1Cl ?
KKLEB tox: -23; HIF-2a inh: 11; CF NFkB block: 20; Peg3 promoter: 19; Mdm2 MdmX PPI: 57*; ABHD5-PLIN5 inh: -5; Mdm2-MdmX conf: 1

How did N#Cc1ccc(/C=C\c2nccc3c2[nH]c2ccccc23)cc1 do in these assays?
KKLEB tox: -20; HIF-2a inh: -8; CF NFkB block: -19; Peg3 promoter: 31; Mdm2 MdmX PPI: 51*; ABHD5-PLIN5 inh: 2; Mdm2-MdmX conf: 35

What do the screens show for `Cc1cc(C)c2c(=O)n(CC(=O)NCCCN3CCN(c4ccccc4F)CC3)sc2n1`?
Mdm2 MdmX PPI: 14

What do the screens show for `O=C(O)Cn1c(O)c(C2=c3ccccc3=NC2=O)sc1=O`?
KKLEB tox: 3; HIF-2a inh: 13; CF NFkB block: -1; Peg3 promoter: 11; Mdm2 MdmX PPI: 31; ABHD5-PLIN5 inh: -26

What do the screens show for `COc1cc2c(cc1OC)C(Cc1ccc(O)c(Oc3ccc(C[C@H]4c5cc(OC)c(OC)cc5CCN4C)cc3)c1)N(C)CC2` (some centres not stated)?
Mdm2 MdmX PPI: 72*; Mdm2-MdmX conf: 29

What do the screens show for `COc1ccc(C2=NNC(=Nc3cc(S(=O)(=O)N(C)C)ccc3C)SC2)c(OC)c1`?
KKLEB tox: 4; HIF-2a inh: 0; CF NFkB block: 14; Peg3 promoter: 15; Mdm2 MdmX PPI: 67*; ABHD5-PLIN5 inh: -6; Mdm2-MdmX conf: 50*; FLuc counter: 54*

Results for CCN1CCN(C(=S)Nc2ccc3nc(N4CCN(CC)CC4)cc(C)c3c2)CC1 ?
KKLEB tox: -15; HIF-2a inh: 27; CF NFkB block: -16; Peg3 promoter: 0; Mdm2 MdmX PPI: 30; ABHD5-PLIN5 inh: 0

What do the screens show for `C[C@H](CO)N1C[C@H](C)[C@H](CN(C)Cc2cncnc2)Oc2cc(Br)ccc2S1(=O)=O`?
KKLEB tox: -16; HIF-2a inh: 4; CF NFkB block: -30; Peg3 promoter: 1; ABHD5-PLIN5 inh: 4

What do the screens show for `Cc1ccc(S(=O)(=O)c2nnn3c2nc(Nc2cccc(C)c2)c2ccccc23)cc1`?
KKLEB tox: -2; HIF-2a inh: 18; CF NFkB block: 0; Peg3 promoter: 11; Mdm2 MdmX PPI: 54*; ABHD5-PLIN5 inh: 1; Mdm2-MdmX conf: 9

How did Cc1ccccc1C(=O)O/N=C/c1c(N2CCOCC2)n(C)c2ccccc12 do in these assays?
KKLEB tox: -14; HIF-2a inh: 6; CF NFkB block: 13; Peg3 promoter: 13; Mdm2 MdmX PPI: 53*; ABHD5-PLIN5 inh: -8; Mdm2-MdmX conf: 37

Results for C=C(C)C1Cc2c(C)nn(-c3nc(C)cc(C)n3)c2C1 (configuration not stated) ?
KKLEB tox: 0; HIF-2a inh: 4; CF NFkB block: -4; Peg3 promoter: 12; Mdm2 MdmX PPI: 55*; ABHD5-PLIN5 inh: 0; Mdm2-MdmX conf: 9

What do the screens show for `CN1C(=O)/C(=C/c2cccc([N+](=O)[O-])c2)C(=O)N1c1ccccc1`?
KKLEB tox: -1; HIF-2a inh: 9; CF NFkB block: -2; Peg3 promoter: 15; Mdm2 MdmX PPI: 6; ABHD5-PLIN5 inh: -3

How did CCNc1nc(NC(C)(C)C)nc(N2CCCCC2)n1 do in these assays?
KKLEB tox: -11; HIF-2a inh: 8; CF NFkB block: 19; Peg3 promoter: 36; Mdm2 MdmX PPI: 51*; ABHD5-PLIN5 inh: -1; Mdm2-MdmX conf: 19

Results for Cc1cccc(C)c1NC(=O)CSc1nc(C)c(CC(=O)c2ccc(Br)cc2)c(C)c1C#N ?
KKLEB tox: -2; HIF-2a inh: 13; CF NFkB block: 2; Peg3 promoter: 60*; Mdm2 MdmX PPI: 85*; ABHD5-PLIN5 inh: 5; Mdm2-MdmX conf: 63*; FLuc counter: 96*

How did O=C(CSc1nc2ccc(NC(=O)CSc3nnnn3Cc3ccccc3)cc2s1)Nc1ccccc1 do in these assays?
KKLEB tox: -16; HIF-2a inh: 7; CF NFkB block: 19; Peg3 promoter: 6; Mdm2 MdmX PPI: 50*; ABHD5-PLIN5 inh: -3; Mdm2-MdmX conf: 15

Source: PubChem BioAssay (several laboratories)
